Source: the supplement of paper PMC6555819

tested on: PPARg:RXRa 30nM:10nM, anti-RXR (NR concentration 30 nM, RXRa partner concentration 10 nM); test: PBM binding z-score (relative to random genomic background probes); higher = stronger binding; sequences stand for … in GC…GCGATTGACAGCGTAGAATGAAGG
Procedure, shortened: (§1)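 Custom Agilent 4×180K protein-binding microarrays carried double-stranded probes. Their 34-nt variable regions held direct-repeat seeds, single-nucleotide variants, half-site ablations and random human genomic background sequences. Arrays were incubated 1 h with ligand-free nuclear receptor dimers in PBS pH 7.4, 2% milk, 0.02% Triton X-100, 1 mM DTT, 0.2 mg/mL BSA and 0.4 mg/ml salmon testes DNA. Antibodies against each partner (one per run) detected binding, and scanned fluorescence was regression-normalized. Binding z-scores use random background probes as reference.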

| Sequence | PBM binding z-score |
| --- | --- |
| ATCTCTAGGTAAAGGTAGTTCAGTGAATGCAAAT | 0.811 |
| ACTTTTAGTTGAGACGAGGGCAACCGATAGGTTG | 0.289 |
| TGTTGTAGATCAGCAGGTTAAGAAAGCTGGCCAA | -0.287 |
| CACCCTAGGTCAGGGCCAGTATAGGAGGAACGTT | -0.0218 |
| AGAATGAGGTTATTAAGATCTGGGAATTGCGGTC | 0.36 |
| CGTCCAAGGTCAGAGACGTCAGTGAATGCCGAGT | 0.132 |
| ATCTCTCGGTAACAAGTTCAGTGAAAGAGAGGAC | 0.251 |
| TCTATTAGTTGAAGGGCAACCAACGAGTCCGTTT | 3.75 |
| TCTATTAGTTGCAGGGCAACCGACGAGTCCGTTT | 3.41 |
| CAAACTGGGTCACGAAAGGTCAAAGTCGAATGAC | 6.44 |
| TTCCCAAGGTGAAAGGTCGTTGATGCACGCCTTG | 6.2 |
| CGTACAAGGTCATAGGAGGTCAGTGAAGACAGAT | 3.17 |
| CCTAGCAGGCCACTCTGGGTCACTCAAGGCTTGA | -0.56 |
| AGTCAAAGTTCATCTAGGTAACGTACGATATGCT | 3.66 |
| CAAACTAGGTCATGAAAGGTCAAAGTCGAATGAC | 6.46 |
| CGTCCAAGTTCAAGGTAACGTAACAGAAAGCAGC | 0.382 |
| CAAACTAGGTCGCAGAGGTCAAAGTCCGTGCGTA | 4.01 |
| CCTATTAGTTGACCATAAGGGCAACGGAAGCTCG | 0.321 |
| CAAACTAGGTCACGAAAGGACAAAGTCGAATGAC | 5.83 |
| CCTCTGAGGACAGAAGGTCAGAGCTGTCCGCTTT | -0.534 |

| Sequence | PBM binding z-score |
| --- | --- |
| TCTACTAGTTGAAGGGCAACCGACGAGTCCGTTT | 3.03 |
| GCTAGCAGGCCATGTGGGTCACTCAATGACGGGC | -0.316 |
| ACTAGTAGGCCAAGTTTGGGTCACTCAAACAAAG | 0.504 |
| ATCTCTAGGTAACAAGTGCAGTGAAAGAGAGGAC | 0.591 |
| GCATATAGGTAATACAAGGTGAAAGTGCGATTGT | 1.04 |
| GATACAGGGACAGCTAGAGGCCAGAGTATGGAAA | -0.2 |
| AGAATGAGGTTACCCAAGATCAGGGAAACGCTTG | 0.837 |
| TCTCGGAGGACACGAAAGGTAAGAGCTCGACATC | 2.19 |
| TCTAGTAGATCAAGCAGGTTAAGAAAGCCTGAGT | 2.82 |
| GGAACGAGGGCTAAGTTGATAGCATCTGTCGACG | 1.41 |
| TTACCAAGGTGAAGGACGTTGATCCCTCTGTAGA | 0.789 |
| GCTTGTAGATCAAGGTTAAGGAAGACTAAGCTAA | 0.604 |
| ATCGAGAGGTCGAAGGTGAGTATACCCACCCGAA | 1.81 |
| TCTGCTAGGTCAACGATGGTCAGCTAATCTGCTA | 1.76 |
| CCTAGTTGCTCAAGGTCACACACGCTATAGGTAC | 0.986 |
| TAGCCTAGGTCATTGGGCCTGTATAGTACGCATC | 0.506 |
| TCTAGTTTGTCACGGAGGTCACACACGACGGGTA | 3.81 |
| GCATAGAGGTAATACAAGGTGAAAGTCCGATTGT | 0.448 |
| GCTACCAGGCCATTTGGGTCACTCAATGACGGGC | -0.356 |
| CCTAGCATGCCAATCTGGGTCACTCAAGGCTTGA | -0.035 |

tested on: PPARg:RXRa 90nM:30nM, anti-RXR (NR concentration 90 nM, RXRa partner concentration 30 nM); test: as above
Procedure, shortened: as §1

| Sequence | PBM binding z-score |
| --- | --- |
| ATCTCTAGGTAAAGGTAGTTCAGTGAATGCAAAT | 1.4 |
| ACTTTTAGTTGAGACGAGGGCAACCGATAGGTTG | 0.332 |
| TGTTGTAGATCAGCAGGTTAAGAAAGCTGGCCAA | -0.0252 |
| CACCCTAGGTCAGGGCCAGTATAGGAGGAACGTT | 0.354 |
| AGAATGAGGTTATTAAGATCTGGGAATTGCGGTC | 0.922 |
| CGTCCAAGGTCAGAGACGTCAGTGAATGCCGAGT | 1.48 |
| ATCTCTCGGTAACAAGTTCAGTGAAAGAGAGGAC | 0.484 |
| TCTATTAGTTGAAGGGCAACCAACGAGTCCGTTT | 2.69 |
| TCTATTAGTTGCAGGGCAACCGACGAGTCCGTTT | 2.38 |
| CAAACTGGGTCACGAAAGGTCAAAGTCGAATGAC | 8.43 |
| TTCCCAAGGTGAAAGGTCGTTGATGCACGCCTTG | 7.54 |
| CGTACAAGGTCATAGGAGGTCAGTGAAGACAGAT | 5.29 |
| CCTAGCAGGCCACTCTGGGTCACTCAAGGCTTGA | 0.0943 |
| AGTCAAAGTTCATCTAGGTAACGTACGATATGCT | 5.86 |
| CAAACTAGGTCATGAAAGGTCAAAGTCGAATGAC | 8.38 |
| CGTCCAAGTTCAAGGTAACGTAACAGAAAGCAGC | 1.04 |
| CAAACTAGGTCGCAGAGGTCAAAGTCCGTGCGTA | 6.06 |
| CCTATTAGTTGACCATAAGGGCAACGGAAGCTCG | 0.476 |
| CAAACTAGGTCACGAAAGGACAAAGTCGAATGAC | 7.48 |
| CCTCTGAGGACAGAAGGTCAGAGCTGTCCGCTTT | 0.582 |

| Sequence | PBM binding z-score |
| --- | --- |
| TCTACTAGTTGAAGGGCAACCGACGAGTCCGTTT | 2.48 |
| GCTAGCAGGCCATGTGGGTCACTCAATGACGGGC | 0.415 |
| ACTAGTAGGCCAAGTTTGGGTCACTCAAACAAAG | 1.13 |
| ATCTCTAGGTAACAAGTGCAGTGAAAGAGAGGAC | 1.05 |
| GCATATAGGTAATACAAGGTGAAAGTGCGATTGT | 2 |
| GATACAGGGACAGCTAGAGGCCAGAGTATGGAAA | -0.369 |
| AGAATGAGGTTACCCAAGATCAGGGAAACGCTTG | 1.49 |
| TCTCGGAGGACACGAAAGGTAAGAGCTCGACATC | 1.28 |
| TCTAGTAGATCAAGCAGGTTAAGAAAGCCTGAGT | 1.92 |
| GGAACGAGGGCTAAGTTGATAGCATCTGTCGACG | 2.31 |
| TTACCAAGGTGAAGGACGTTGATCCCTCTGTAGA | 1.17 |
| GCTTGTAGATCAAGGTTAAGGAAGACTAAGCTAA | 1.48 |
| ATCGAGAGGTCGAAGGTGAGTATACCCACCCGAA | 3.84 |
| TCTGCTAGGTCAACGATGGTCAGCTAATCTGCTA | 2.48 |
| CCTAGTTGCTCAAGGTCACACACGCTATAGGTAC | 1.95 |
| TAGCCTAGGTCATTGGGCCTGTATAGTACGCATC | 1.59 |
| TCTAGTTTGTCACGGAGGTCACACACGACGGGTA | 3.66 |
| GCATAGAGGTAATACAAGGTGAAAGTCCGATTGT | 0.729 |
| GCTACCAGGCCATTTGGGTCACTCAATGACGGGC | 0.658 |
| CCTAGCATGCCAATCTGGGTCACTCAAGGCTTGA | 1.26 |
